Activity calls are given as the source filed them. Where a call stands in place of a potency, no number is given. The call rests on the fitted dose curve; in most records, active means well fitted activation curve with a large enough effect; inconclusive means small, poorly fitted or top-dose-only effect; inactive means no such curve, though single readings can be large or run the other way.
Potency means the concentration at half of the fitted maximal effect.

The test can be described thus: Counterscreen for Identifying a Potential Treatment of Ataxia-Telangiectasia: Hit Validation. The following applies: cell-free AlphaLISA/AlphaScreen artifact counterscreen, PBS only, no cells; series mostly up to 76.9 µM. From the text: NIH Chemical Genomics Center [NCGC]
NIH Molecular Libraries Probe Centers Network [MLPCN]
Assay Submitter (PI): Wei Zheng and Yosef Shiloh
Ataxia-telangiectasia (A-T) is a devastating and progressive disease for which, there is no cure. Although A-T is a multisystem disease, it is stereotyped characterized by its neurological symptoms such as truncal ataxia, due to cerebellar cortical degeneration of the Purkinje and granule cells. Other symptoms of A-T are telangiectasias (dilated blood vessels), primary immunodeficiency, marked sensitivity to ionizing radiation (IR), chromosomal instability and predisposition to cancer.
The underlying genetic cause of A-T is null mutations in the ATM (A-T mutated) gene. ATM is a nuclear serine/threonine kinase that functions as a master regulator of the cellular responses to double strand breaks (DSBs) in the DNA. Upon activation by DSBs, ATM phosphorylates a plethora of downstream targets, including KAP-1 on […]. KAP-1 phosphorylation occurs shortly in response to DSBs and mediates global chromatin relaxation, which facilitates DSB repair. To screen for small molecules that will compensate for the loss of ATM in cells derived from A-T patients, we monitored KAP-1 phosphorylation as a readout for ATM-like activity using an AlphaLISA assay.
3. Library compounds, 23 nl, 76.7 - 0.61uM dilution series final concentration
4. Incubation, 60 min, 37C, 5% CO2, 95% humidity
6. Incubation, 30 min, 37C, 5% CO2, 95% humidity
7. Reagent, 1 ul, Premixed detection reagents and lysis buffer
8. Reagent, 1 ul, 0.6% Antifoam A
9. Incubation, 6 hr, 25C, 95% humidity
10. Readout, EnVision, EnVision plate reader. AlphaScreen 1536-well protocol
PBS was dispensed into medium-binding white solid-bottom tissue culture treated Kalypsys plates with a Multidrop dispenser. Detection reagent and lysis buffer was 3.75nM Rab-a-pKAP1 antibody bound to 75 ng/ul AlphaScreen SA donor bead, 3.75 nM Biot-M-a-KAP1 antibody bound to AlphaLISA protein A acceptor bead, 0.5x protease inhibitor cocktail and 0.25x PerkinElmer lysis buffer. EnVision protocol for 1536-well AlphaScreen read (30ms excitation, 100ms read), about 10 min/plate. This assay is similar to the primary screen but is without cells. It aims to identify artifacts of the assay platform and unspecific hits.
Background: A counterscreen serves to expose hits that act by an unwanted route or on another target.
Regarding `Cc1[nH]c2c(C)cccc2c1CN1CCC(CO)(Cc2ccccc2)CC1`, the Potency entry was “inactive”. Consider `O=C(O)c1ccc(C2Nc3ccccc3C(=O)N2Cc2ccccc2)cc1` (stereo not given), for which the Potency result is “inactive”. As for `COc1ccccc1N1CN(CCc2ccccc2)CNC1=S`, the Potency result was “inactive”. Turning to `Cc1ccc(C2(C)NC(=O)N(CC(=O)Nc3ccccc3N3CCCC3)C2=O)cc1` (stereo not given), the Potency result was “inactive”. Next, `CCNC(=S)N(Cc1cc2cccc(C)c2[nH]c1=O)C1CCCC1`: “inactive”. Next, `Cc1nnc(SCC(=O)NC(=O)Nc2ccc3c(c2)OCCO3)n1N`: “inactive”; `COc1cccc(OC)c1C(=O)NC(=O)Nc1c(C)cccc1C`: “inactive”; `COc1ccc(NCc2cc(=O)oc3cc(NC(C)=O)ccc23)cc1`: “inactive”. In the case of `COc1ccccc1[C@H]1C(c2cccc(Cl)c2)=NN(c2ccccc2)[C@@H]1CO`, the Potency was 29.2 µM (active). With `CC(Oc1ccccc1)C(=O)Nc1cccc(NC(=O)c2ccco2)c1` (stereo not given), the Potency entry was “inactive”. The entry for `O=[N+]([O-])c1ccc(F)cc1F` is “inactive”; for `Cc1ccnc(NC(=O)c2ccccc2NC(=O)c2ccccc2)c1` it is “inactive”.

`CCS(=O)(=O)c1ccc(C(=O)Nc2ccccc2)c(Cl)c1Cl`: the Potency entry is “inactive”. As for `Clc1cccc(CN2CCC(Cc3ccccc3)CC2)c1`, the Potency result was “inactive”. Consider `CN(C)S(=O)(=O)c1ccc(NC(=O)c2ccc([N+](=O)[O-])cc2)cc1`, for which the Potency result is “inactive”. As for `CCn1c(N2CCN(CC(=O)c3c[nH]c4ccccc34)CC2)nc2c1c(=O)[nH]c(=O)n2C`, the Potency result is “inactive”.

Regarding `COc1ccc(C(=O)/C=C/C(=O)N(CC(=O)NC2CCCCC2)Cc2ccccc2)c(O)c1`, the Potency entry was “inactive”. As to `CN(Cc1ccccc1)C(=O)c1cccc(N2C(=O)C3CC=CCC3C2=O)c1` (stereo not given), the Potency entry was “inactive”. For `COc1cccc(CN(C)CC(=O)NCc2ccc(F)cc2)c1OC`, the Potency result is “inactive”. `COc1ccccc1C1CCN(C(=O)c2ccc(Cl)cc2)CC1`: the Potency result is “inactive”.

Turning to `CN(C)Cc1ccc(F)cc1Sc1cc(Cl)ccc1Cl`, the Potency result was “inactive”. Regarding `C/C(CCC1CC(C)OC1=O)=N\NC(N)=S` (stereo not given), the Potency result is “inactive”. Regarding `CC(=O)Nc1ccc(NC(=O)CSc2nnnn2-c2ccc(F)cc2)cc1`, the Potency result was “inactive”. Take `COc1cc(/C=C2\SC(=S)N(C(C(=O)O)c3ccccc3)C2=O)ccc1O` (stereo not given): the Potency entry is “inactive”.

Take `O=C(OCCc1cc2ccccc2c(=O)o1)c1cccc(Br)c1`: the Potency result is “inactive”.

For the compound `CCOC(=O)C1=C(C)N(c2ccc(OC)cc2)C(=O)/C1=C\c1ccc(O)c(OCC)c1`, the Potency result is “inactive”.

Take `COc1ccc(N(C)S(=O)(=O)c2cccc(C(=O)OCC(=O)NCc3ccccc3OC)c2)cc1`: the Potency result is “inactive”. Take `O=C(CN1C(=O)c2cccc([N+](=O)[O-])c2C1=O)NCc1ccccc1`: the Potency result is “inactive”. The entry for `N#Cc1c(-c2ccccc2)cc(-c2ccccc2)[nH]c1=O` is “inactive”. Turning to `Cc1ccc(C(=O)c2c(C)oc3c2C(=O)C(=O)c2ccccc2-3)cc1`, the Potency result is “inactive”.

With `CCOc1cc(/C=C/c2nc3ccccc3c(=O)[nH]2)ccc1O`, the Potency result was “inactive”. In the case of `O=C(Nc1cc(S(=O)(=O)N2CCOCC2)ccc1Cl)c1cc(=O)c2ccccc2o1`, the Potency result is “inactive”.

Regarding `CC1CC(C)CN(C(=O)COC(=O)c2c[nH]c3ccccc23)C1` (stereo not given), the Potency entry was “inactive”. The entry for `Fc1ccc(C2=NOC(c3nnc(-c4ccccc4)o3)C2)cc1` (stereo not given) is “inactive”. On to `COc1ccc(C(=O)N2CCCC2(C#N)c2ccccc2)cc1[N+](=O)[O-]` (stereo not given), for which the Potency result is “inactive”.

For `O=C1NC(=Nc2ccccc2)CS1`, the Potency entry is “inactive”. Consider `O=C(c1nn2c(C(F)(F)F)cc(-c3ccc(F)cc3)nc2c1Cl)N1CCOCC1`, for which the Potency result was “inactive”. In the case of `CCCCC(=O)NC(c1ccco1)c1c(O)ccc2ccccc12` (stereo not given), the Potency entry was “inactive”.

`COc1ccc(OC)c(C2CC(c3ccccc3)=NN2C(=S)Nc2ccccc2)c1` (stereo not given): the Potency entry was “inactive”. As to `Cc1c(Cc2ccccc2)c(NCCCO)n2c(nc3ccccc32)c1C#N`, the Potency result was “inactive”.

The values above are taken from PubChem BioAssay AID493185 (National Center for Advancing Translational Sciences (NCATS), 2011).
